Laboratory results as given in PubChem BioAssay.
A number with no mark means an inactive call. The rule behind the calls is not given here.

Each compound was assayed against Pantothenate synthetase (Mycobacterium tuberculosis (strain ATCC 25618 / H37Rv)) (UniProt P9WIL5) (assay: Coupled enzyme confirmation of inhibitors against recombinant Mtb PanC (AID 375;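 note: 0% = full reaction with vehicle and 100% = no enzyme background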)). Settings: coupled enzyme assay; at 10 µM, active compounds read high.
Pantothenate synthetase (Mycobacterium tuberculosis (strain ATCC 25618 / H37Rv)), sequence (P9WIL5 whole entry, looked up): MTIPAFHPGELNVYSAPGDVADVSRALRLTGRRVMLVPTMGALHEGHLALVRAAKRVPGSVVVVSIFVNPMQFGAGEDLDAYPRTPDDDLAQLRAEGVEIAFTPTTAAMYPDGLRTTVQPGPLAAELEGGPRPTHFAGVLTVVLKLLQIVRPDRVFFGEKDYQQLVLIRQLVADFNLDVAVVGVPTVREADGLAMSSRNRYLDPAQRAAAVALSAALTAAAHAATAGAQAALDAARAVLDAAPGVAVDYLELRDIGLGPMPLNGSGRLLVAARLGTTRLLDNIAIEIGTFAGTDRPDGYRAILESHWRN

Row | Structure (SMILES) | inhibition [%]
1 | O=C(NC1CCS(=O)(=O)C1)OC1CCCCC1 (stereo not given) | 0
2 | CC(=O)OCC(=O)[C@@]12OC3(CCCC3)O[C@@H]1C[C@H]1[C@@H]3CCC4=CC(=O)C=C[C@]4(C)[C@@]3(F)[C@@H](O)C[C@@]12C | 1
3 | O=C(Nc1ccc2c(c1)OCO2)C(c1ccc(Cl)cc1)N1CCN(C(=O)c2ccco2)CC1 (stereo not given) | 0
4 | O=C(NCc1cccnc1)c1ccccn1 | 0
5 | CC(C)=CC(=O)Nc1ccc(Br)cc1 | 0
6 | CC(C)c1cc(C(=O)NCc2ccco2)no1 | 0
7 | COc1cccc(Oc2cn[nH]c2-c2ccc(O)cc2O)c1 | 0
8 | CCn1c(=O)cc(OCC(=O)NCCCN2CC(C)CC(C)C2)c2ccccc21 (stereo not given) | 3
9 | Cn1c(-c2ccc(F)cc2)cnc1SCC(=O)Nc1ccccc1N1CCOCC1 | 0
10 | CCC(=O)Nc1ccc(F)c(Cl)c1 | 6
11 | COc1ccc(OC)c(C(=O)c2ccc(C(=O)O)cc2)c1 | 0
12 | Cc1cccc(NC(=O)CN(C)S(=O)(=O)c2ccccc2)n1 | 7
13 | CCCN1CCN(C(=O)c2cn(CC(C)C)c(=O)c3cc(OC)c(OC)cc23)CC1 | 5
14 | CCOc1ccc2c(c1)c1nnc(SCC(=O)N3CCC(C)CC3)nc1n2C | 1
15 | Cc1nc(Sc2cccn2C)c(C(F)(F)F)c(=O)[nH]1 | 0
16 | CCn1c(Cc2ccccc2)nnc1SCC(=O)Nc1cc(C)on1 | 0
17 | O=C(NC1CC1)C1CCN(c2ccc(S(=O)(=O)N3CCOCC3)cc2)CC1 | 0
18 | O=C1C2ON(c3ccccc3)C(c3cccnc3)C2C(=O)N1c1ccccc1 (stereo not given) | 4
19 | O=C(CN1CCN(Cc2ccccc2F)C1=O)NCc1cccnc1 | 0
20 | COc1ccc(OC)c(NC(=O)c2cn(C)c(=O)c3cc(OC)c(OC)cc23)c1 | 1

Row | Structure (SMILES) | inhibition [%]
21 | O=C(c1ccccc1-c1ccccc1)N1CCN(c2ccccn2)CC1 | 0
22 | CN1CCC(=C2c3ccccc3C=Cc3ccccc32)CC1 | 0
23 | Cc1cccc(-n2ncc3c(NCc4ccccn4)ncnc32)c1 | 6
24 | O=C(O)c1ccc(CSc2ncn[nH]2)cc1 | 1
25 | O=C(c1cccn2c(=O)c3cc(Cl)ccc3nc12)N1CCOCC1 | 3
26 | COc1nc(NCCc2ccc(OC)c(OC)c2)nc(NC(C)(C)CO)n1 | 0
27 | CNCCCN1c2ccccc2CCc2ccccc21 | 0
28 | Cc1cc(C(=O)COC(=O)CCc2nc3ccccc3s2)c(C)n1C | 0
29 | CCOC(=O)C1CCCN(C/C(O)=C(\C#N)c2nc(-c3ccc(Cl)cc3)cs2)C1 (stereo not given) | 5
30 | O=C(O)CCc1ccc(-c2cccs2)n1CCC(=O)O | 1
31 | COc1cccc(N2CCN(Cc3nc(N)nc(Nc4ccccc4)n3)CC2)c1 | 0
32 | CCOC(=O)CCC(=O)Nc1ccc(S(=O)(=O)N2CCCC2)cc1 | 0
33 | CC(C)CNC(=O)C1C2C=CC(C2)C1C(=O)O (stereo not given) | 7
34 | CCS(=O)(=O)Nc1ccc(C(=O)CC2(O)C(=O)Nc3ccccc32)cc1 (stereo not given) | 14
35 | C=CCOc1nc2c(c(=O)n(C)c(=O)n2C)n1C | 0
36 | Cc1ccc(S(=O)(=O)N2CCN(c3nc(C)nc4sc(C)c(C)c34)CC2)cc1 | 2
37 | CCOC(=O)c1[nH]c(C)c(C(=O)Nc2ccccc2F)c1C | 3
38 | O=C(O)CC(NC(=O)c1ccccc1NC(=O)c1ccccc1)C(=O)O (stereo not given) | 0
39 | CCOC(=O)c1c(C)c(C(=O)NCCN2CCOCC2)c(C)n1C | 4
40 | Cc1nc2ccccc2c(=O)n1/N=C/c1ccncc1 | 3
